Rows were chosen to be rich in hits. Some 7.3% of all compounds tested hit in one or more screens of this group.
SMN2 splice up – enhancers of SMN2 splice variant expression; HEK293 SMN2-luciferase splicing reporter, luminescence, 30-36 h; Potency, µM (titrated, usually from 46.1 µM), inactives show at the highest dose activity change, positive = activation, hits mostly activators; hit rate 2.8% among 210,000; AID 1458; also: % of control where 0% means no effect; nearly all actives have a fitted effect of over 55% in size
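HEK293 cells carry an SMN2 minigene-luciferase reporter in which exon 7 inclusion puts luciferase in frame. Cells were seeded at 2000 cells/well, attached for 10-12 hours, then exposed to compounds for 30-36 hours at 37C before ONE-Glo luminescence.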
Rab9 promoter act – activates the Rab9 promoter; hit rate 2.8% among 320,000; Potency, µM (doses to about 9.22 µM), without a hit: at the top dose activation, negative = inhibition, hits mostly activators; AID 485297; Huh7 Rab9 promoter-luciferase reporter, luminescence, 24 h; also: % of control where 0% means no effect; nearly all actives have a fitted effect of over 60% in size
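Huh7 cells stably carrying a Rab9 promoter-luciferase reporter, 1500 cells per well in OP-MEM I with 10% FBS, treated with compound 24 hours at 37C. Luciferase activity read by luminescence after 10 minutes with Amplite reagent.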
NPC1 promoter act – activates the NPC1 promoter; Huh7 NPC1 promoter luciferase reporter, 24 h; Potency, µM (titrated, usually from 9.22 µM), for inactives: at the top dose activation, actives largely listed as activators; AID 485313; hit rate 2.4% among 320,000; also: % of control where 0% means no effect; nearly all actives have a fitted effect of over 60% in size
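Quantitative HTS used a cell-based reporter: Huh7 cells stably bearing the NPC1 promoter upstream of luciferase were treated with compounds for 24 h, and promoter activation was read as luminescence.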
ELG1 genotoxic – genotoxicity induction in ELG1-luciferase HEK293T cells | hit rate 1.3% among 330,000 | Potency, µM (series often up to 46 µM), inactives show top-dose activity change, positive = activation, usual class: activators | HEK293T ELG1-luciferase reporter, luminescence, 16 h; also: % of control where 0% means no effect; nearly all actives have a fitted effect of over 60% in size
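Luminescence read-out: rising ELG1-luciferase signal, reflecting elevated ELG1 protein under genetic stress, flags genotoxic compounds. Cells were treated for 16 hr at 37 °C before ONE-Glo detection.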
KinaseGlo FLuc – counter-screen: inhibitors of Kinase-Glo firefly luciferase; Q27757; Kinase-Glo luciferase, ATP luminescence, 8 min; Potency, µM (titrated, usually from 38.3 µM), inactives show top-dose activity change, negative = inhibition, usual class: inhibitors; hit rate 0.28% among 200,000; also: % is scaled to controls: 0 for no effect and ±100 for the full control effect; nearly all actives have a fitted effect of over 60% in size
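Compounds were added to a substrate mix at pH 7.2 (50 mM imidazole, 10 uM ATP, within the enzyme's linear range), followed by Kinase-Glo detection reagent; luminescence was measured after 8 minutes at ambient temperature.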
FLuc modulator – firefly luciferase modulation, counter-screen for miR-21 project; purified FLuc, Km substrates, luminescence inhibition; Potency, µM (top dose mostly 57.5 µM), for inactives: at the top dose activity change, negative = inhibition, actives largely listed as inhibitors; hit rate 6.9% among 360,000; AID 588342;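 also: plate controls were vehicle for no effect and reference inhibitor for full effect; nearly all actives have a fitted effect of over 55% in size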
Target sequence (P08659 whole entry, looked up): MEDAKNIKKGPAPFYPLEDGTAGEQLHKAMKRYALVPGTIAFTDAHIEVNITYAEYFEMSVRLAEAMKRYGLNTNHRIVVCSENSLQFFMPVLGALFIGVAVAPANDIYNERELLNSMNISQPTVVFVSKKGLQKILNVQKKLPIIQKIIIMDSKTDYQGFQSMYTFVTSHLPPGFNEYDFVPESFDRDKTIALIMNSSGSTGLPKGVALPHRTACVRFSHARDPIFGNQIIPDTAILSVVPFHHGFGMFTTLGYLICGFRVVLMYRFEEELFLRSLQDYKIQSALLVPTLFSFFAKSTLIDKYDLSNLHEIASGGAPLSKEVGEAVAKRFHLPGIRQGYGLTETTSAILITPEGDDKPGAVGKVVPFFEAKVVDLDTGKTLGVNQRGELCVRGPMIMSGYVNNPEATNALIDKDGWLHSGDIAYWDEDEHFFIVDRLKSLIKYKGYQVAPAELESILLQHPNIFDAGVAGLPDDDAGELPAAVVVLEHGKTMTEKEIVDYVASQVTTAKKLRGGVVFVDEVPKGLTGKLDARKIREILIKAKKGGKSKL
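Purified P. pyralis luciferase, 10 nM final, with Km-level 10 uM D-luciferin and 10 uM ATP in 50 mM Tris acetate pH 7.5, 10 mM Mg acetate, 0.01% Tween-20, 0.05% BSA; 6-point qHTS titration about 60 µM downward; luminescence read.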
* hit, by the source's call; ? = inconclusive; · = no result shown; [ ] = remark or other dose. Calls follow the shape of the dose curve; as a rule, active = well fitted curve in the direction sought with a large enough effect; inconclusive = small, poorly fitted or top-dose-only effect, or another doubt; inactive = no such curve, though single readings can be large; an effect the other way counts as inactive or inconclusive. Potency is read from the fitted curve at half-maximal effect.

SMILES | SMN2 splice up | Rab9 promoter act | NPC1 promoter act | ELG1 genotoxic | KinaseGlo FLuc | FLuc modulator
O=C(Nc1ccc2c(c1)OCO2)c1ccc(Br)s1 | 12.6µM* | 1.58µM* | 1.78µM* | 1.84µM* | -1.5% | 3.38µM*
O=C(Nc1ccc(CN2CCCCC2)cc1)Nc1ccccc1Cl | ? | 28.0% | 22.3% | 16.5% | 1.2% | 16.9µM*
O=c1c(-c2ccccc2)nc2cnc(N3CCNCC3)nc2n1C1CC1 | -2.9% | · | · | · | -4.2% | ·
CN(C)c1ccc(C2(c3ccc(N(C)C)cc3)OC(=O)c3cc(N(C)C)ccc32)cc1 | -2.4% | · | · | · | · | ·
CCn1cc(/C=N/NC(=O)c2ccc3c(c2)OCO3)c(C)n1 | ? | -3.0% | 5.2% | 2.5% | -5.5% | ?
CCC(=O)Nc1ccc(C2C(=O)c3ccccc3C2=O)cc1 | · | ? | 0.794µM* | ? | · | 1.35µM*
O=C(CSc1nc2c(c(=O)[nH]1)CCC2)Nc1ccccc1F | · | · | · | · | · | -2.2%
CC1CCC(NC(=O)C2(C)Cc3ccccc3C(=O)N2Cc2ccccc2Cl)CC1 (configuration not stated) | 8.9% | · | · | · | · | 4.2%
O=C(Nc1cccc(Cl)c1)c1ccc2c(c1)CCN2S(=O)(=O)c1ccccc1 | -7.4% | · | · | · | · | 3.3%
O=C(Oc1ccc2ccccc2c1)c1ccccc1 | -12.2% | -2.3% | -0.2% | ? | 15.9% | 2.39µM*
Clc1cccc(Cl)c1/C=C/c1ccn[nH]1 | · | 8.2% | -20.9% | 11.2% | · | 16.9µM*
COc1ccc(/C(N)=N/OC(=O)c2ccc3c(c2)OCO3)cc1 | 11.2µM* | ? | ? | ? | -5.1% | 2.13µM*
N/C(=N\OC(=O)c1ccc(Cl)c([N+](=O)[O-])c1)c1ccccn1 | · | 1.1% | -0.7% | 13.9% | · | ?
Cc1cc2nc(/C=C/c3nc4cc(C)c(C)cc4[nH]3)[nH]c2cc1C | · | 6.0% | -2.9% | -0.2% | · | ?
COc1ccc(C(=O)COC(=O)CCN2C(=O)C3C4CCC(C4)C3C2=O)cc1 (configuration not stated) | -31.3% | -3.1% | -0.5% | -18.8% | 0.8% | ?
COc1ccc(C)cc1NC(=O)COC(=O)c1ccc2c(c1)OCO2 | · | -6.8% | -2.9% | -0.2% | · | ·
CCOc1ccccc1-c1noc(CSc2nnc(-c3ccccc3)n2-c2ccc(OC)cc2)n1 | -11.3% | · | · | · | · | 1.4%
N#Cc1c(NC(=O)c2ccc(Cn3cc(Br)cn3)o2)sc2c1CCCCC2 | ? | -1.4% | 20.9% | 0.5% | 5.2% | 10.7µM*
CCOC(=O)c1cc(-c2ccc(F)cc2)n(CCC(=O)Nc2nc3cc(C)c(C)cc3s2)c1C | · | · | · | · | · | 5.5%
COc1ccc(C2C(=O)c3ccccc3C2=O)cc1OC | · | ? | 27.5% | -4.1% | ? | 8.49µM*
CC(=O)N(/N=C1\Sc2ccccc2C1=O)c1ccccc1 | 14.1µM* | 23.0% | 23.1% | ? | -1.1% | ?
CCC(=O)NC1=C(Nc2ccc(N)cc2)C(=O)c2ccccc2C1=O | · | 2.82µM* | 27.2% | 14.0% | · | 26.9µM*
COc1cc(-c2nc3ccc(N4CCN(C)CC4)cc3[nH]2)cc(OC)c1OC | 15.8µM* | -5.0% | 0.3% | 7.3µM* | -4.3% | 13.5µM*
CC(C)c1ccc(NC(=O)CSc2ncccc2C(=O)Oc2cccc([N+](=O)[O-])c2)cc1 | 10µM* | 4.47µM* | 3.98µM* | 16.4µM* | -2.5% | ?
COc1ccc(C(=O)CCc2ccccc2)cc1 | · | ? | ? | ? | · | 16.9µM*
SMILES | SMN2 splice up | Rab9 promoter act | NPC1 promoter act | ELG1 genotoxic | KinaseGlo FLuc | FLuc modulator
C=CCOc1ccc(/C=C/C(=O)OCC(=O)N2CCN(C(C)=O)CC2)cc1 | · | · | · | 2.1% | · | ·
CCOC(=O)Cc1nc2ccccc2[nH]1 | -2.4% | 0.7% | -2.3% | -3.4% | 0.2% | -0.4%
COc1cc(/C=N/NC(=O)c2ccc3c(c2)OCCO3)c(Br)c(Br)c1O | · | -1.0% | 0.6% | 9.4% | · | 9.53µM*
N.N.N.N.N.N.N.N.N.N.N.N.N.N.O.O.[Ru+4].[Ru+5].[Ru+5] | · | -11.0%[46.1 µM] | -11.6%[46.1 µM] | · | · | ·
CC1CCN(CCNC(=O)c2ccc(Cn3c(SCc4ccccc4)nc4cccnc43)cc2)CC1 | 1.8% | · | · | · | · | 12µM*
CCN(CC)S(=O)(=O)c1cc(NC(=O)NCCCl)ccc1C | · | -3.3% | 11.0% | -2.2% | · | 3.1%

Source: PubChem (National Center for Advancing Translational Sciences (NCATS))
